# Experimental data reported in ChEMBL document CHEMBL3988442, “University of Dundee, Small-Polar-MMV Screening Library” (2021).
# For some of these results: Measured potencies and affinities stand elsewhere.
# Key:
# Parameters in all cases: scale not given: direction of the effect not stated beside the values
# [1] = target: Protein translocase subunit SecA (Escherichia coli (strain K12)) (UniProt P10408); assay: Assay to Identify E. coli SecA ATPase Inhibitors; type: functional; details: 30 µM
# Chain of Protein translocase subunit SecA (Escherichia coli (strain K12)) (P10408 whole entry): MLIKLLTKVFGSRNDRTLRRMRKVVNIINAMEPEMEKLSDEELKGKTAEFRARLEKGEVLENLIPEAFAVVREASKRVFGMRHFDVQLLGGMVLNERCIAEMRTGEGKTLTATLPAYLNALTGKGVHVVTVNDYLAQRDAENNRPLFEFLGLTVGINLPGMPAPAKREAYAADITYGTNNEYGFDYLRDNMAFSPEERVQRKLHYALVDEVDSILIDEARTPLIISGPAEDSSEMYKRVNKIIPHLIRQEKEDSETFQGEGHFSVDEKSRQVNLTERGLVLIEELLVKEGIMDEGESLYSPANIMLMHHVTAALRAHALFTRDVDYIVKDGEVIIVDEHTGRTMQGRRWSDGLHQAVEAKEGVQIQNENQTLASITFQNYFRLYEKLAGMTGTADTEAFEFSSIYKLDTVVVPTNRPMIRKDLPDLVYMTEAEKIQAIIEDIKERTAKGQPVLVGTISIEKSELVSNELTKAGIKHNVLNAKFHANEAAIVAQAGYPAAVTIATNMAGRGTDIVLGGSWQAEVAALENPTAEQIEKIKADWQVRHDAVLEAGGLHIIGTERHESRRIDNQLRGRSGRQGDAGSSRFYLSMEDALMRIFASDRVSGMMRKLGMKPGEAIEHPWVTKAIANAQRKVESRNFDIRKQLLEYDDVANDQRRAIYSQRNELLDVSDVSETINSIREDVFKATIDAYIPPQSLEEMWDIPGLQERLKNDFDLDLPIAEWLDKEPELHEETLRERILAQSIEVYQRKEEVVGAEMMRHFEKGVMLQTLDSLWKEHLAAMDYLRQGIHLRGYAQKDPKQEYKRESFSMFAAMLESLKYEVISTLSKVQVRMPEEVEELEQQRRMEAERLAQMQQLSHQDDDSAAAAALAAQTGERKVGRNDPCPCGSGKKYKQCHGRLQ
# [2] = target: T1, Ubiquitin-activating enzyme e1, putative (Leishmania donovani (strain BPK282A1)) (UniProt E9BSI1); assay: Leishmania donovani Ubiquitin Activating Enzyme (LdE1); type: functional; details: 30 µM
# T1 sequence (whole entry): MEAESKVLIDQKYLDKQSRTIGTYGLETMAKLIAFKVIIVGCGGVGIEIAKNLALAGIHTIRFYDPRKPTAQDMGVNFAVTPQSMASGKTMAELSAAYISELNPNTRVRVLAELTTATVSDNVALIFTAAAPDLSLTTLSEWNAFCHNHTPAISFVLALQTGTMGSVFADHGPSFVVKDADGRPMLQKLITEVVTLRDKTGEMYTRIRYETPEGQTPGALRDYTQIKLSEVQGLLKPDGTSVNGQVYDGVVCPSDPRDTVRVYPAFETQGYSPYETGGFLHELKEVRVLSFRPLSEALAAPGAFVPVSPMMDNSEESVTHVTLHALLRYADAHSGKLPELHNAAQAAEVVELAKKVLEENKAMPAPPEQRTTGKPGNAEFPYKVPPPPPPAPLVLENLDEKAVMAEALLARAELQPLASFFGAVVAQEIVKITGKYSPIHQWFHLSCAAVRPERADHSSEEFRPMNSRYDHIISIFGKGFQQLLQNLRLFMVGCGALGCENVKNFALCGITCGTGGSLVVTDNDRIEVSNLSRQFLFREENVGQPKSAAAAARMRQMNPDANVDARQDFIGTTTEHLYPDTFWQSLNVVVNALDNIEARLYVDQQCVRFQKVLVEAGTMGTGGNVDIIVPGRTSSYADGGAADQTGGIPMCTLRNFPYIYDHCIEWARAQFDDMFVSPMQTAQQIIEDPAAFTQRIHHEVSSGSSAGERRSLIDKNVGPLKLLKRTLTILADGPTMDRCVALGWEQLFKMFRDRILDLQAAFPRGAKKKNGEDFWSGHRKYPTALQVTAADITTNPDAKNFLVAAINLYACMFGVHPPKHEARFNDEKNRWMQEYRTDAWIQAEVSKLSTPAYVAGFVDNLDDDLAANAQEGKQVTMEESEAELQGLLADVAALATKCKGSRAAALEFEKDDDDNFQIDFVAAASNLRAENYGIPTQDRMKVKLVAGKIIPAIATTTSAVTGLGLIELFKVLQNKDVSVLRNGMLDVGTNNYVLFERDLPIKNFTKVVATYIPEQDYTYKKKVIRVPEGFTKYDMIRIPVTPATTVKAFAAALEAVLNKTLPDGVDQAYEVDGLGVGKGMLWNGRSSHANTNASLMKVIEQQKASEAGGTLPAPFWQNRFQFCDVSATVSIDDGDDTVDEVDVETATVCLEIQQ
# [3] = target: T2, Aspartate--tRNA(Asp/Asn) ligase (Mycobacterium tuberculosis (strain ATCC 25618 / H37Rv)) (UniProt P9WFW3); assay: Assay for Asp RNA synthetase-1 from Mycobacterium tuberculosis; type: functional; details: 30 µM; note: in the data most compounds retested in dose-response had high values
# T2 sequence (whole entry): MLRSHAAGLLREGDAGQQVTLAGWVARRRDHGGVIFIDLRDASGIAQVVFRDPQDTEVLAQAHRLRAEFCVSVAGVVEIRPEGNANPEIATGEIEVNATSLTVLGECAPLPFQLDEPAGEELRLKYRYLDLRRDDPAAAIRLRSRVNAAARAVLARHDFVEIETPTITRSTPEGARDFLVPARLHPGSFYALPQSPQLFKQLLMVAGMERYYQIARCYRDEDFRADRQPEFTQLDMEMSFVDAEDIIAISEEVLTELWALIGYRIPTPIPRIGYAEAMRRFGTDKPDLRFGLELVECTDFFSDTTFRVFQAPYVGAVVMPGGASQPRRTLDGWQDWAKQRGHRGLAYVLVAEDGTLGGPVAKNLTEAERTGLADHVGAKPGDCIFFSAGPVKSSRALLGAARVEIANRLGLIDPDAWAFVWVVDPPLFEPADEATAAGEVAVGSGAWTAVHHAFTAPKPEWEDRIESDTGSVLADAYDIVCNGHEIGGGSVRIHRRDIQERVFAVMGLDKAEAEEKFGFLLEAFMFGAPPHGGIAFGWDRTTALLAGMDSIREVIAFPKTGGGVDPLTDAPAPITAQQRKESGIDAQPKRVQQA
# [4] = target: AMP-activated protein kinase, AMPK (Homo sapiens) (UniProt P54646+O43741+P54619+Q9UGJ0+Q9Y478+Q13131+Q9UGI9); assay: AMP-dependent Kinase enzyme assay. An in vitro enzyme assay that detects ADP turnover that is directly proportional to AMPK activity. This uses naive AMPK that is activated during the assay with MK-8722; type: functional; details: 30 µM
# [5] = target: Sialic acid-binding Ig-like lectin 9 (Homo sapiens) (UniProt Q9Y336); assay: Hs-Siglec9 ALPHAscreen SOP 20170721; details: 10 µM
# Chain of Sialic acid-binding Ig-like lectin 9 (Homo sapiens) (Q9Y336 whole entry): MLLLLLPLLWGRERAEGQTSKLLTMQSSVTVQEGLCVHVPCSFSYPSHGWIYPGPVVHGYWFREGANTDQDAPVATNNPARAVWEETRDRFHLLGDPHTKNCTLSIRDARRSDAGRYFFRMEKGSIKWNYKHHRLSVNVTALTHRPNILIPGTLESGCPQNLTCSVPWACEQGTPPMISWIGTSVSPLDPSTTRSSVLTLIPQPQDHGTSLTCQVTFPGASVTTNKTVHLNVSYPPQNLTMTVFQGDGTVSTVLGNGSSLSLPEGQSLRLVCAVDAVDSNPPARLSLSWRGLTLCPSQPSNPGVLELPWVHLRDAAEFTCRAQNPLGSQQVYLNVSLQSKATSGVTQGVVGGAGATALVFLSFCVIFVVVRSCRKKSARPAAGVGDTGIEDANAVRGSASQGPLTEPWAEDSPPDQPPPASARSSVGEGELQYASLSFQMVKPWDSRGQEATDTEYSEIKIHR
# Trypanosoma cruzi = assay: Trypanosoma cruzi phosphomannomutase and mannose-1-phosphate guanylyltransferase assay; type: functional; details: 10 µM
# [6] = target: T3, Arginase-2, mitochondrial (Homo sapiens) (UniProt P78540); assay: in vitro enzyme assay to detect the production of urea directly proportional to the activity of Arginase II; type: functional; details: 33.3 µM; note: in the data most compounds retested in dose-response had high values
# T3 sequence (whole entry): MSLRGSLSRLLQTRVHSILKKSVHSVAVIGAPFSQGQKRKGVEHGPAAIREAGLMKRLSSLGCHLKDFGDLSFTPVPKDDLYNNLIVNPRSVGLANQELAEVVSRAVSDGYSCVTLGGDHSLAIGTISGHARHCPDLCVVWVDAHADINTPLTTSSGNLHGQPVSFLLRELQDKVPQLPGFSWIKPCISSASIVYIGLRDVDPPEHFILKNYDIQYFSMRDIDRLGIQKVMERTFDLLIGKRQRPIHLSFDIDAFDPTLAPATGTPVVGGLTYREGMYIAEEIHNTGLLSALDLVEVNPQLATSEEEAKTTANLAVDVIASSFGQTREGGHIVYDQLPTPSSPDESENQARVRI
# [7] = target: T4, Proteasome subunit beta (Trypanosoma cruzi) (UniProt O96673); assay: Trypanosoma cruzi proteasome chymotrypsin-like activity (TcProtChymo) assay.; note: in the data most compounds retested in dose-response had high values; type: functional; details: 9.37 µM
# T4 sequence (whole entry): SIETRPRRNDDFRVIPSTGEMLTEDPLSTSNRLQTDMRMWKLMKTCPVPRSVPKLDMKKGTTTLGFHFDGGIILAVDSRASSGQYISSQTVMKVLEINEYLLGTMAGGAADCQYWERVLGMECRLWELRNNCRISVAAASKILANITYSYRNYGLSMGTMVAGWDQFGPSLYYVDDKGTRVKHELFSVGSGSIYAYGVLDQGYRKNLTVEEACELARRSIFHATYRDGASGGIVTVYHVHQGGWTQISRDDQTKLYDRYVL
# Homo sapiens = species on record: Homo sapiens; assay: To identify inhibition of the IFN signalling (Jak-Stat) pathway via expression of an eGFP reporter gene under the control of an IFN-stimulated response element (ISRE) containing MxA promoter.; type: functional; details: 30 µM
# [8] = target: Shiga toxin 2 (Escherichia coli O157:H7) (UniProt P09385+P09386); assay: E. coli 0.157:H7 Shiga Toxin SOP - stx2 screening assay; type: functional; details: 30 µM
# [9] = target: T5, Tyrosyl-tRNA synthetase, putative (Trypanosoma cruzi (strain CL Brener)) (UniProt Q4DSP6); assay: Trypanosoma cruzi tyrosyl tRNA synthetase (TcYRS) _High Tyrosine SOP; type: functional; details: 30 µM; note: in the data most compounds retested in dose-response had high values
# T5 sequence (whole entry): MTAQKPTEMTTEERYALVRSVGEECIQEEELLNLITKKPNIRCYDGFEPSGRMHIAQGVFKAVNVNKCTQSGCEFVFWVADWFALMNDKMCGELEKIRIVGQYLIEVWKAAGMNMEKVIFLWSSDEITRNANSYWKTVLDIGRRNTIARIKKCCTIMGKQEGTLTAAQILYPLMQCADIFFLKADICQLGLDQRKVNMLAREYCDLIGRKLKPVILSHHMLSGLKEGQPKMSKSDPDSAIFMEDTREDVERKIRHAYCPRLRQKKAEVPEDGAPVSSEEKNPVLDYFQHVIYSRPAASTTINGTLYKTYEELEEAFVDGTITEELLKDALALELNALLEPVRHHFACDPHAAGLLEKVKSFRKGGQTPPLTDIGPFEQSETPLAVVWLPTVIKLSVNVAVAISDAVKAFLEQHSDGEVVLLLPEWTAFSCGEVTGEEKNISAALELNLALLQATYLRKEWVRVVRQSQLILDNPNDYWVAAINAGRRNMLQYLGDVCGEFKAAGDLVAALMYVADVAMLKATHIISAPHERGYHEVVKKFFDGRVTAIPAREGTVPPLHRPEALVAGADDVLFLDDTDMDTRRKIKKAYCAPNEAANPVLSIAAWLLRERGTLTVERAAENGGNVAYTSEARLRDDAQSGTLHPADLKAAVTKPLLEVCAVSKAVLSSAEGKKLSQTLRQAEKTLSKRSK
# [10] = target: T5, Tyrosyl-tRNA synthetase, putative (Trypanosoma cruzi (strain CL Brener)); assay: Trypanosoma cruzi tyrosyl tRNA synthetase (TcYRS) SOP; type: functional; details: 30 µM
# [11] = target: Chromo domain-containing protein 1 (Saccharomyces cerevisiae (strain ATCC 204508 / S288c) (Baker's yeast)) (UniProt P32657); assay: ScCHD-1 Enzyme Inhibition Assay; type: functional; details: 30 µM; note: in the data most compounds retested in dose-response had high values
# Chain of Chromo domain-containing protein 1 (Saccharomyces cerevisiae (strain ATCC 204508 / S288c) (Baker's yeast)) (P32657 whole entry, the tested form may be a part): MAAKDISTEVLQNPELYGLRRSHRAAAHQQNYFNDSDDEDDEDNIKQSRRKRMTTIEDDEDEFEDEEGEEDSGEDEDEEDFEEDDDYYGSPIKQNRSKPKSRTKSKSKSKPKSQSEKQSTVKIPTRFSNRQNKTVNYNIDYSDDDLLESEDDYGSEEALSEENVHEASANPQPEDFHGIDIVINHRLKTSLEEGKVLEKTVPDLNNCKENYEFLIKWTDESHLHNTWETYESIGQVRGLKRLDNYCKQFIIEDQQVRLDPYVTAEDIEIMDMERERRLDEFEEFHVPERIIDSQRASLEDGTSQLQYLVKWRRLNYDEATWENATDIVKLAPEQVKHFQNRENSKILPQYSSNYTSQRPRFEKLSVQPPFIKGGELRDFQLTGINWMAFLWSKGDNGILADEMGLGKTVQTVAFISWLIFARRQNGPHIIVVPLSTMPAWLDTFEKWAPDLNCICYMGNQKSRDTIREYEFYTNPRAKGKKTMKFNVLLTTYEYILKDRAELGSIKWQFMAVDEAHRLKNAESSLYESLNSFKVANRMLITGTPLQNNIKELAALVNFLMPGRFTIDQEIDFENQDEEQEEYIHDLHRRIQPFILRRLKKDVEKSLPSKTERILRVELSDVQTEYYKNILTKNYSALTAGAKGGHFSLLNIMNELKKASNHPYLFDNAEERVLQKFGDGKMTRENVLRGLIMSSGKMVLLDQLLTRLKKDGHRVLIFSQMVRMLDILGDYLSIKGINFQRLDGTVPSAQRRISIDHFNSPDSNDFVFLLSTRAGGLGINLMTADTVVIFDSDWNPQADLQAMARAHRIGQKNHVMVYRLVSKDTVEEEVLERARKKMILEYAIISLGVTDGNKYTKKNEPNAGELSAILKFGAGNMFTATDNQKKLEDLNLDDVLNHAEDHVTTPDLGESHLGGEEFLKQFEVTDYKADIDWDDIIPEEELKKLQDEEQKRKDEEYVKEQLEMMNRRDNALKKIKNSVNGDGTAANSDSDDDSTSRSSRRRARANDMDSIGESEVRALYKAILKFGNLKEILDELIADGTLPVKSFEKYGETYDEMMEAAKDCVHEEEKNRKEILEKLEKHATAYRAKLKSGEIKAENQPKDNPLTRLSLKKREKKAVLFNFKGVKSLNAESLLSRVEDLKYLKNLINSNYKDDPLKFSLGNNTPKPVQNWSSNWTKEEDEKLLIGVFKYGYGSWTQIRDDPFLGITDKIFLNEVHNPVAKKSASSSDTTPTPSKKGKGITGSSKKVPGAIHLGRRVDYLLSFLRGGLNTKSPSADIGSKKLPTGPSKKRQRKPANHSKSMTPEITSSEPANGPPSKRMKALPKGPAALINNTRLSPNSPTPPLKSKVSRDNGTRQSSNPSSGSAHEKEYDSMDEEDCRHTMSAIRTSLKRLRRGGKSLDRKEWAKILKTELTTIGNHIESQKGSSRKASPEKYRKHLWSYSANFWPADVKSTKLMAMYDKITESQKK
Compound,Percent Effect [1],Percent Effect [2],Percent Effect [3],Percent Effect [4],Percent Effect [5],Percent Effect (Trypanosoma cruzi),Percent Effect [6],Percent Effect [7],Percent Effect (Homo sapiens),Percent Effect [8],Percent Effect [9],Percent Effect [10],Percent Effect [11]
O=C(Cc1ccc(F)cc1)N1CCN(CC(O)C2CC2)CC1 (stereo not given),-9.94%,5.48%,0.575%,0.569%,-4.1%,-5.09%,-3.64%,6.74%,10.6%,7.07%,3.23%,10%,-5.88%
Cc1n[nH]c2c1C(c1cnn(C)c1)SCC(=O)N2 (stereo not given),-5.19%,1.33%,-2.64%,11.3%,3.08%,-2.16%,-11.4%,11.8%,6.26%,-3.86%,3.17%,12.8%,-9.44%
O=C(Nc1cccnc1)[C@H]1COC[C@H]2CN(C3CCCC3)C[C@H]21,-5.23%,8.11%,5.33%,1.79%,1.44%,2.15%,3.33%,10.2%,-5.51%,-10.3%,4.95%,11%,-4.54%
CC(C)CN1CCC2(CC1)C(=O)Nc1ccc(C(=O)N(C)C)cc12,-4.79%,5.41%,-0.578%,-2.95%,-1.19%,-3.81%,0.248%,8.67%,7.43%,5.38%,4.3%,8.64%,-2.28%
O=C(c1cc(-n2cnnn2)ccc1Cl)N1CCC2(CC1)OCCO2,-3.84%,5.26%,0.24%,3.99%,7.5%,-3.21%,-3.55%,8.53%,7.36%,-4.29%,3.19%,5.2%,-4.14%
c1ccc(O[C@H]2CC[C@H]3[C@H]2OCCN3Cc2nccs2)nc1,-1.17%,-5.2%,5.47%,-3.9%,10.1%,7.57%,-41.4%,13.6%,21%,-14.7%,3.23%,8.64%,-5.68%
Cc1cc(CN2C[C@@H]3COC[C@]3(CN(C)C)C2)no1,-1.63%,-2.7%,-2.03%,7.75%,3.28%,-3.42%,1.59%,26.4%,-4.54%,-2.49%,3.24%,2.56%,-2.67%
O=C(NCc1ccccn1)[C@]12COC[C@H]1CN(C1CCC1)C2,-2.39%,18.7%,-4.34%,0.454%,0.409%,3.86%,85.8%,10.9%,-5.18%,-15.4%,3.12%,10%,-7.8%
Cc1nc(C2(NCC(=O)NC(=O)NCc3cccs3)CCCCC2)no1,-4.13%,15.8%,-4.16%,-2.76%,-3.65%,2.82%,-3.55%,-0.479%,7.32%,5.13%,2.13%,15.6%,-4.77%
Cn1c(=O)n(C)c2cc(C3SCC(=O)Nc4ccsc43)ccc21 (stereo not given),-5.92%,6.67%,-5.4%,-13.6%,-2.48%,7.27%,-11.8%,12.9%,37.1%,-33.2%,4.23%,12.8%,-7.83%
